# From the supplement of paper PMC10849652
# Targets with a hit are over-represented here; the source holds about 7,900 in all. About 0.6% of all pairs of compound and target were hits. Unmarked numbers belong to inactive results.
# Tests used:
# Experiment in all cases: log2 fold change, soluble protein after heating vs DMSO (PISA); higher = thermal stabilisation; K562 cells, 10 uM, 30 min; active = over 0.2 and 3.5 SD of the protein, either way, in both replicates (recomputed)
# saracatinib = compound: CN1CCN(CCOc2cc(OC3CCOCC3)c3c(Nc4c(Cl)ccc5c4OCO5)ncnc3c2)CC1 [saracatinib]
# How it was run: (§1)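 K562 cells at 2×10^6 cells/mL were treated for 30 min with 10 μM compound, and aliquots were heated for 3 min over 48°C-58°C before pooling. Extraction used PBS with 0.5% NP-40 at 4°C, and soluble protein was the supernatant after 21,000xg for 90 min, measured by TMTpro 16plex LC-MS/MS with channel sums equalised. Thermal stability values, relative to control samples and from duplicates, are log2 fold changes.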
# sotrastaurin = compound: CN1CCN(c2nc(C3=C(c4c[nH]c5ccccc45)C(=O)NC3=O)c3ccccc3n2)CC1 [sotrastaurin]
# How it was run: as §1
# alvocidib = compound: CN1CC[C@H](c2c(O)cc(O)c3c(=O)cc(-c4ccccc4Cl)oc23)[C@H](O)C1 [alvocidib]
# How it was run: as §1
# Tubastatin A = compound: CN1CCc2c(c3ccccc3n2Cc2ccc(C(=O)NO)cc2)C1 [Tubastatin A]
# How it was run: as §1
# [1] = compound: CNC(=O)C1=CC=CC=C1NC2=NC(=NC=C2Cl)NC3=C(C=C(C=C3)N4CCOCC4)OC
# How it was run: as §1
# defactinib = compound: CNC(=O)c1ccc(Nc2ncc(C(F)(F)F)c(NCc3nccnc3N(C)S(C)(=O)=O)n2)cc1 [defactinib]
# How it was run: as §1
# rucaparib = compound: CNCc1ccc(-c2[nH]c3cc(F)cc4c3c2CCNC4=O)cc1 [rucaparib]
# How it was run: as §1
# [2] = compound: CNc1nc(-c2ccc3c(N)n[nH]c3c2)cc(N2C[C@@H](C(=O)NC3CCCCC3)CC[C@H]2C)n1
# How it was run: as §1
# encorafenib = compound: COC(=O)N[C@@H](C)CNc1nccc(-c2cn(C(C)C)nc2-c2cc(Cl)cc(NS(C)(=O)=O)c2F)n1 [encorafenib]
# How it was run: as §1
# [3] = compound: COC(=O)[C@H](CCSC)NC(=O)C1=C(C=C(C=C1)NC[C@H](CS)N)C2=CC=CC=C2
# How it was run: as §1
# [4] = compound: COC1=CC=C(C=C1)CN2C=CC3=C2C=C(C=C3)C(=O)NO
# How it was run: as §1
# filanesib = compound: CON(C)C(=O)N1N=C(c2cc(F)ccc2F)S[C@@]1(CCCN)c1ccccc1 [filanesib]
# How it was run: as §1
# zotarolimus = compound: CO[C@H]1C[C@@H]2CC[C@@H](C)[C@@](O)(O2)C(=O)C(=O)N2CCCC[C@H]2C(=O)O[C@H]([C@H](C)C[C@@H]2CC[C@H](n3cnnn3)[C@H](OC)C2)CC(=O)[C@H](C)/C=C(\C)[C@@H](O)[C@@H](OC)C(=O)[C@H](C)C[C@H](C)/C=C/C=C/C=C/1C [zotarolimus]
# How it was run: as §1
# idasanutlin = compound: COc1cc(C(=O)O)ccc1NC(=O)[C@@H]1N[C@@H](CC(C)(C)C)[C@](C#N)(c2ccc(Cl)cc2F)[C@H]1c1cccc(Cl)c1F [idasanutlin]
# How it was run: as §1
# alisertib = compound: COc1cc(Nc2ncc3c(n2)-c2ccc(Cl)cc2C(c2c(F)cccc2OC)=NC3)ccc1C(=O)O [alisertib]
# How it was run: as §1
# [5] = compound: COc1cc2nc(-c3cc(F)ccc3O)nc(N[C@@H]3CNC[C@H]3C(C)(C)O)c2cc1OC
# How it was run: as §1
# gefitinib = compound: COc1cc2ncnc(Nc3ccc(F)c(Cl)c3)c2cc1OCCCN1CCOCC1 [gefitinib]
# How it was run: as §1
# [6] = compound: COc1cccc2cc(-c3nc([C@H]4CC[C@H](C(=O)O)CC4)n4ncnc(N)c34)[nH]c12
# How it was run: as §1
# lapatinib = compound: CS(=O)(=O)CCNCc1ccc(-c2ccc3ncnc(Nc4ccc(OCc5cccc(F)c5)c(Cl)c4)c3c2)o1 [lapatinib]
# How it was run: as §1
# pictilisib = compound: CS(=O)(=O)N1CCN(Cc2cc3nc(-c4cccc5[nH]ncc45)nc(N4CCOCC4)c3s2)CC1 [pictilisib]
# How it was run: as §1
# Chain of UniProt Q9BVV7 (Q9BVV7 whole entry, looked up): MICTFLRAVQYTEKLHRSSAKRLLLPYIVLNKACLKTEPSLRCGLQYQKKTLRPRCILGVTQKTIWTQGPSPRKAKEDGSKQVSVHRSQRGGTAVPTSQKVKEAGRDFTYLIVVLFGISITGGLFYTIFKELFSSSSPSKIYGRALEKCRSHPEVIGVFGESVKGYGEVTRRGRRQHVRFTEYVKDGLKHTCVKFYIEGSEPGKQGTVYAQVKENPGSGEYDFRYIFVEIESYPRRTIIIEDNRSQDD
# Chain of UniProt O00193 (O00193 whole entry, looked up): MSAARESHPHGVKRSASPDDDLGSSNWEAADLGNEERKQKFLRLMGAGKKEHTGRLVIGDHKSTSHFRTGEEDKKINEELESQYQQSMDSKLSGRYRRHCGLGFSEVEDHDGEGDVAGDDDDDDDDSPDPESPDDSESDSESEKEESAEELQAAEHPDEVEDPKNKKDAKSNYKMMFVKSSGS
# Chain of UniProt P04183 (P04183 whole entry, looked up): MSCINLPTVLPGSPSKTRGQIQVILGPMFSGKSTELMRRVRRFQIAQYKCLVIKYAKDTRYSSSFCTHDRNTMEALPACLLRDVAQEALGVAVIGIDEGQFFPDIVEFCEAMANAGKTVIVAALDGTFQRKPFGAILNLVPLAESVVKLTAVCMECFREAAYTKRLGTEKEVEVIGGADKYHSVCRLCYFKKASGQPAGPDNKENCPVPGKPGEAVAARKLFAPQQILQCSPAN
# Chain of UniProt Q96Q15 (Q96Q15 whole entry, looked up): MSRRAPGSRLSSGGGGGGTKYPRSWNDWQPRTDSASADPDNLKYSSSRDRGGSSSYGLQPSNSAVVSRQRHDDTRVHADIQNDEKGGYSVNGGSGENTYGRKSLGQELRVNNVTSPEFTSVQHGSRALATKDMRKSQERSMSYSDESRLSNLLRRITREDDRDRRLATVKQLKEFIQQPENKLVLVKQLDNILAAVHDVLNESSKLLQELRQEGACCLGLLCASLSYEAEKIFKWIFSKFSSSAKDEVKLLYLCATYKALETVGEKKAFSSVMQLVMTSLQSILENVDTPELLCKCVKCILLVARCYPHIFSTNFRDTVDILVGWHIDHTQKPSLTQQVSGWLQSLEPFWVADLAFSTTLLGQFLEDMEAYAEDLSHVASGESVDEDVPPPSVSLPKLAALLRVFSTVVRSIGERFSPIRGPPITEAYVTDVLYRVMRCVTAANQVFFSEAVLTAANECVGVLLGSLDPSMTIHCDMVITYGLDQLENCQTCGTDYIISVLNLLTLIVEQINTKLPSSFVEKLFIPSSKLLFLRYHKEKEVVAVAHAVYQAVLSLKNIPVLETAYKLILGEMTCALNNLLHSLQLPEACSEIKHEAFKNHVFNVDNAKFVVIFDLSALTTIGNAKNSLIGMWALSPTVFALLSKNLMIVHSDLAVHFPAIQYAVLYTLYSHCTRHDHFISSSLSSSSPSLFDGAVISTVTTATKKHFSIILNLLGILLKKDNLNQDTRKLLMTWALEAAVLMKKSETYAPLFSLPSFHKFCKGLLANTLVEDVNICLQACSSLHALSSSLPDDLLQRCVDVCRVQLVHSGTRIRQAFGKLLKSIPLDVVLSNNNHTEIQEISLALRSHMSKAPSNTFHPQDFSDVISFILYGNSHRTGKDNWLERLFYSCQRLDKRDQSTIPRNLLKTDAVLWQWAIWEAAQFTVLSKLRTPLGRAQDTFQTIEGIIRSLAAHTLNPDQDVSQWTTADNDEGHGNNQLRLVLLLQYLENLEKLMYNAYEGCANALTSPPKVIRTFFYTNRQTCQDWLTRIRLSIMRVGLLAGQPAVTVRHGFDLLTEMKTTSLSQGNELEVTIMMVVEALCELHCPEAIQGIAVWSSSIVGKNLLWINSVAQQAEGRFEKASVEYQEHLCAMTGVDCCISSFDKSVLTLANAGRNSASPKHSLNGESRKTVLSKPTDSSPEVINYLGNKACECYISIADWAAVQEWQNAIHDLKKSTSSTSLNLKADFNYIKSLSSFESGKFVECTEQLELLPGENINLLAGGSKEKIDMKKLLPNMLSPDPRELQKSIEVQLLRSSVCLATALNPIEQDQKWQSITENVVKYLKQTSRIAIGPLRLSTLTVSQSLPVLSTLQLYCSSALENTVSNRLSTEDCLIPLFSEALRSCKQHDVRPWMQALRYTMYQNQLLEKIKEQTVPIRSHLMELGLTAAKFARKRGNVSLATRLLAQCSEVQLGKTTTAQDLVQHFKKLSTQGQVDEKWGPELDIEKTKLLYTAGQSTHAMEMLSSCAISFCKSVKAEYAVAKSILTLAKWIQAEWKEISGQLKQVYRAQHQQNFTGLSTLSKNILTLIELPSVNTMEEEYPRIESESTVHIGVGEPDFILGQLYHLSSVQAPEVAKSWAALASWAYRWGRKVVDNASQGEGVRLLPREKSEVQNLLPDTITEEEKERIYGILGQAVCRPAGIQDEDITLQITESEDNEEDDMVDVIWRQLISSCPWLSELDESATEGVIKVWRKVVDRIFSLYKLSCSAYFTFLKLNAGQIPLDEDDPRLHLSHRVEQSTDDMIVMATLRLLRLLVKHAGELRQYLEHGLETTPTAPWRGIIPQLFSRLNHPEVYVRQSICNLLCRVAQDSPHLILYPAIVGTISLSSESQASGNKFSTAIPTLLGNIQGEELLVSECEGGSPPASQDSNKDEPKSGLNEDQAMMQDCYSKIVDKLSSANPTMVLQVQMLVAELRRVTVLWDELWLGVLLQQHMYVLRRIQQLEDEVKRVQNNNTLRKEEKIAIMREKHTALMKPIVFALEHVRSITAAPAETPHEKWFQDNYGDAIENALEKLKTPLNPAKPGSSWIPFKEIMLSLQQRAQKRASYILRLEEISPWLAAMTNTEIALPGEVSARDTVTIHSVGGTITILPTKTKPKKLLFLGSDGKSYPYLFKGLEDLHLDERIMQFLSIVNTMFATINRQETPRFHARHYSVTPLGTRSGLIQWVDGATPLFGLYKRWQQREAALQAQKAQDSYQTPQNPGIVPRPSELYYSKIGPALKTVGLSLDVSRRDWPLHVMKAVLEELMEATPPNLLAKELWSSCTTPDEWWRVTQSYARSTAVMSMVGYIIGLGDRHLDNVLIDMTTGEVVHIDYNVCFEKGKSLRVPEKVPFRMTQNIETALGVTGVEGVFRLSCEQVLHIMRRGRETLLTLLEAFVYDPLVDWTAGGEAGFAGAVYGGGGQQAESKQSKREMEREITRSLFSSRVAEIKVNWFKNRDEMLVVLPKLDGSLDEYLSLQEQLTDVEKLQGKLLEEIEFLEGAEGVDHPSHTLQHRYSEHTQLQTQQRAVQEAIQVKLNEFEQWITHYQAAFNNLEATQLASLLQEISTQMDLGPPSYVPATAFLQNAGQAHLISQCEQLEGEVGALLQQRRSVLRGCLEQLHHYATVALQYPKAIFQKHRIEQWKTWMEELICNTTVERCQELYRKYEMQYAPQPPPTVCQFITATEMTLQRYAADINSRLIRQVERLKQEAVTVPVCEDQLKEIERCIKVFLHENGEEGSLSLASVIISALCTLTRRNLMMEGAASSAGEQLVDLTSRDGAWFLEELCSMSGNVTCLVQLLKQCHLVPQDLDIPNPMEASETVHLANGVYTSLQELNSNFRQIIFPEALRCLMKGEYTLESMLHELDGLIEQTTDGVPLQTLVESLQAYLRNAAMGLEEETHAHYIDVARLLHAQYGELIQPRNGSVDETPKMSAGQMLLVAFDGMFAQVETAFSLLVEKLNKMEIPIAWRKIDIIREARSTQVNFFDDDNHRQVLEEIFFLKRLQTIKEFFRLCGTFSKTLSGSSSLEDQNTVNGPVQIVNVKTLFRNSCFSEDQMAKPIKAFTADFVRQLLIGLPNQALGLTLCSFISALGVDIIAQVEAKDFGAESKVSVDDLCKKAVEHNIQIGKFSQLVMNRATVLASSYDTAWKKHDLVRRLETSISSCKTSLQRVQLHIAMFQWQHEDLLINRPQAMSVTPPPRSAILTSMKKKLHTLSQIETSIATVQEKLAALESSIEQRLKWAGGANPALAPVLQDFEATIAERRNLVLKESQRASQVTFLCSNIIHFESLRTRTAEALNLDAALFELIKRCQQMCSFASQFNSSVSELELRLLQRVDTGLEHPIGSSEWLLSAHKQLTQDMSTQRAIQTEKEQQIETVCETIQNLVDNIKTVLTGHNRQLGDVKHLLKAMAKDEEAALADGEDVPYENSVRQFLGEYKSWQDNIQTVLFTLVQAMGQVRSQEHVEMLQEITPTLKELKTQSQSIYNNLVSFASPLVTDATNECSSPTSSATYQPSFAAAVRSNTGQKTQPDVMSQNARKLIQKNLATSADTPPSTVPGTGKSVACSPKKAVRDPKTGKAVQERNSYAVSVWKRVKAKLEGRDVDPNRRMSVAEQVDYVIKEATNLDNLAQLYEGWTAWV
# Chain of UniProt Q9Y5W9 (Q9Y5W9 whole entry, looked up): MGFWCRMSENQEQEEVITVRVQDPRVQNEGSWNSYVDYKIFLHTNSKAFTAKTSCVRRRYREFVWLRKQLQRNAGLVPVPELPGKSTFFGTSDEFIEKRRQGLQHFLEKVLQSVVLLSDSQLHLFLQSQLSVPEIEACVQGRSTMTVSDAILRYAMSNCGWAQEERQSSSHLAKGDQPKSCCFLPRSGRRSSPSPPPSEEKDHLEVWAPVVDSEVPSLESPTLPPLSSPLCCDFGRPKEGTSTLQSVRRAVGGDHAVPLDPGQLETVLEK
# Chain of UniProt Q9Y6I9 (Q9Y6I9 whole entry, looked up): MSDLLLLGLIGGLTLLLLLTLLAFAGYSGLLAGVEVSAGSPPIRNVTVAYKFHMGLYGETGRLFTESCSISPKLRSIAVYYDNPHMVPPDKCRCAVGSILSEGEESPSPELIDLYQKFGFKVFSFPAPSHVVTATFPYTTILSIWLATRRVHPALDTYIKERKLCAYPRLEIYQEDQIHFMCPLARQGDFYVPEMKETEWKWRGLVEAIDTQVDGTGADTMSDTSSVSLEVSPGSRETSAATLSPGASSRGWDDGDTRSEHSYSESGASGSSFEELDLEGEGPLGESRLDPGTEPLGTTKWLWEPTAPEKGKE
Target,log2 fold change (saracatinib),log2 fold change (sotrastaurin),log2 fold change (alvocidib),log2 fold change (Tubastatin A),log2 fold change [1],log2 fold change (defactinib),log2 fold change (rucaparib),log2 fold change [2],log2 fold change (encorafenib),log2 fold change [3],log2 fold change [4],log2 fold change (filanesib),log2 fold change (zotarolimus),log2 fold change (idasanutlin),log2 fold change (alisertib),log2 fold change [5],log2 fold change (gefitinib),log2 fold change [6],log2 fold change (lapatinib),log2 fold change (pictilisib)
STXBP5 (UniProt Q5T5C0),-0.014,0.019,-0.085,0.01,-0.023,-0.011,-0.002,-0.032,0.028,-0.003,-0.012,-0.039,0,-0.022,-0.084,0.015,-0.006,0.003,0.023,-0.038
STX17 (UniProt P56962),-0.038,0,-0.217,0.044,0.021,-0.266,0.152,0.127,0.091,-0.001,0.023,0.013,0.046,-0.027,-0.12,-0.081,0.027,-0.001,0.039,0.093
SRSF4 (UniProt Q08170),-0.065,0.028,0.135,0.17,-0.283,0.045,0.165,0.013,0.154,0.023,-0.085,0.234,0.053,0.207,-0.137,-0.04,-0.014,-0.089,0.137,-0.007
STK39 (UniProt Q9UEW8),-0.014,-0.017,0.013,0.009,-0.045,-0.015,0.014,-0.008,0.039,0.056,-0.016,-0.033,0.062,-0.06,-0.044,0.034,-0.014,-0.036,-0.002,0.107
SPR (UniProt P35270),0.318,0.052,0.064,-0.014,-0.053,0.237,0.043,0.026,-0.065,-0.021,0.794 (active),-0.087,0,-0.225,-0.051,-0.039,-0.008,0.021,-0.031,0.681 (active)
TIMM21 (UniProt Q9BVV7),0,-0.001,-0.05,-0.048,-0.025,-0.007,-0.04,-0.016,0.063,0.051,-0.038,-0.171,0.03,-0.078,0.054,-0.205,-0.006,0.01,-0.008,0.055
SPINDOC (UniProt Q9BUA3),0.185,-0.23,0.025,-0.121,-0.039,0.068,0,-0.02,0.057,0.049,0.165,0.221,-0.02,0.008,-0.113,0.145,0.073,0.017,-0.045,-0.117
SMPD4 isoform 4 (UniProt Q9NXE4),0.154,-0.082,-0.174,0.007,-0.041,-0.056,0.043,-0.071,-0.081,0,0.051,-0.223,0.011,-0.049,0.145,-0.109,0.02,-0.043,-0.013,-0.034
SMG1 (UniProt Q96Q15),-0.039,0.041,-0.085,0.014,0.042,0,0.025,-0.12,0.023,0.017,-0.142,0.061,-0.001,-0.038,-0.002,0.055,0.008,-0.047,0.003,0.018
TK1 (UniProt P04183),0.067,0.036,-0.028,0.034,-0.013,-0.021,-0.015,-0.003,-0.005,0.024,-0.012,-0.258 (active),-0.023,-0.011,-0.034,0.021,-0.018,0.073,-0.009,0.045
TEX264 (UniProt Q9Y6I9),-0.041,-0.027,-0.036,-0.077,0.13,0.112,0.407,0.629 (active),-0.039,0.071,0.07,-0.169,0.059,-0.076,-0.042,0.163,0.164,-0.046,0.421,0.321
SLC7A6OS (UniProt Q96CW6),0.14,0.008,0.024,-0.001,0.031,-0.144,-0.05,-0.078,-0.004,0.06,-0.085,0.006,0.046,-0.034,-0.073,-0.072,0.007,-0.037,0.038,0.019
SMARCE1 (UniProt Q969G3),-0.036,-0.204,-0.033,0.018,-0.032,0.579 (active),-0.016,0.023,0.166,-0.199,0.035,0.058,0.052,0.013,-0.21,-0.07,0.066,0.206,0.038,-0.062
THADA (UniProt Q6YHU6),0,-0.104,-0.095,0.073,-0.036,-0.079,-0.017,0.047,0.09,-0.014,0.019,-0.18,-0.008,-0.081,-0.022,-0.03,-0.031,0.014,0.012,-0.014
SMAP (UniProt O00193),-0.035,0.016,-0.015,0.016,-0.069,-0.001,-0.064,0.009,-0.054,0.013,-0.046,-0.154,-0.018,0.005,-0.01,0.02,0.033,0.051,-0.013,-0.016
SNX11 (UniProt Q9Y5W9),-0.055,-0.055,-0.135,-0.014,0.011,-0.02,-0.001,0.055,-0.074,0.002,0.025,-0.128,0.043,-0.008,-0.062,-0.15,-0.05,0.038,0.014,-0.173
